# Assay results reported in PubChem BioAssay (NCI).
# The panel holds about 83,000 compounds, 20% with a hit somewhere; the sample as a whole holds those more often.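 Single-concentration screen, 48 h exposure, 96-well plates. Endpoint: percent growth. Below 10 = active.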 A number with no mark means an inactive call. Calls of active or inactive are those of the source.
# System: HS 578T breast
# Test: NCI-60 one-dose screen, 48 h (100 = growth as untreated, 0 = no growth, -100 = all killed)
# Conditions: 10 µM unless noted
row,SMILES,growth
1,CN1CCN(c2nc3scc(-c4ccccc4)c3c(=O)[nH]2)CC1,100%
2,O=C(COc1cccc(/C=C2\Oc3ccc4ccccc4c3C2=O)c1)c1ccc([N+](=O)[O-])cc1,93.1%
3,CCCCCCCCCCN1CCC(N2CCCCC2)CC1,-5.23% (active)
4,Nc1nc2c(c(=O)[nH]1)C1(C(=O)Nc3ccccc31)c1c(nc(N)[nH]c1=O)N2,110%
5,O=c1c2ccccc2c2nccn2c2cc(Cl)ccc12,77.1%
6,N#Cc1c(NC(=O)c2ccco2)[n+]([O-])c2cc(Cl)c(Cl)cc2[n+]1[O-],84.4%
7,CCOC(=O)N1CCC(N=C2CSc3nnc(-c4cc(C(F)(F)F)cc(C(F)(F)F)c4)n3N2)CC1,21.5%
8,Cn1c(N2N=C(c3ccc(Cl)cc3)CC2c2ccccc2)nc(-c2ccccc2)c(C#N)c1=O (stereo unspecified),86.5%
9,N#Cc1ccc(-c2csc(Nc3ccc4nc5n(c(=O)c4c3)CCC5)n2)cc1,115%
10,CCCCNCCCN(CCCC)CCCNCCCC,80.2%
11,CN(C)c1ccc(-c2nc3ncc(Br)cc3o2)cc1,97.2%
12,Cc1ccc(S(=O)(=O)N2CCN(C(=O)CSc3nc4ccc(C)cc4[nH]3)CC2)cc1,126%
13,Cc1ccc2c(c1)C(=O)/C(=C\Nc1ccc(C(N)=O)cc1)C(O)O2 (stereo unspecified),97.4%
14,COc1cc(/C=C/C(=O)C(C(=O)/C=C/c2ccc(OC(=O)CCNc3nnc(C)s3)c(OC)c2)C(=O)CCNc2nnc(C)s2)ccc1OC(=O)CCNc1nnc(C)s1,18.2%
15,[N-]=[N+]=NCc1cccc(/C(O)=C/C(=O)C(=O)O)c1,82.6%
16,O=C(O)C1CCN(S(=O)(=O)c2ccc(-c3ccccc3)cc2)CC1,113%
17,Cc1cc(Br)c(C)cc1Br,105%
18,O=C(/C=C(\Nc1ccccc1)c1ccccc1)c1cn(-c2ccc([N+](=O)[O-])cc2)nn1,63%
19,COc1ccc(NS(=O)(=O)N2CCCCC2)cc1,108%
20,C[C@H]1C(=O)N2c3ccccc3[C@@]3(O)C[C@@H](n4cnc5ccccc5c4=O)C(=O)N1[C@@H]23,32.9%
21,COP(=O)(OC)C(c1ccccc1)(c1ccccc1)c1ccccc1,94.5%
22,Clc1ccc2nc(CI)c(CI)nc2c1,158%
23,O=C(/C=C/c1ccc([N+](=O)[O-])cc1)c1ccc2c3c(cccc13)CC2,-4.95% (active)
24,COc1ccc(CC(=O)Nc2nn3c(-c4cc(C(F)(F)F)cc(C(F)(F)F)c4)nnc3s2)cc1,75.6%
25,O=[N+]([O-])c1ccc2[nH]cc(-c3c4ccccc4cc4[nH]c5ccc([N+](=O)[O-])cc5c34)c2c1,30.4%
26,O=Nc1c2cccnc2n2nnc3ccc(Cl)cc3c12,70%
